Measurements reported in PubChem BioAssay (Tox21).
Records with an inconclusive call do not appear. Entries that show only a call come without a potency. More than one record can exist for a structure, and the calls need not agree. Activity calls are given as the source filed them. Calls come from the whole dose curve.

How the values were obtained:
[1] = biological target: Acetylcholinesterase (Homo sapiens) (UniProt P22303); experiment: Acetylcholinesterase (AChE) small molecule antagonists: colormetric cell-based qHTS assay (AID 1347395); note: nearly all actives have a fitted effect of over 30% in size; note: potency is the fitted concentration of half-maximal effect
Chain of Acetylcholinesterase (Homo sapiens) (P22303 whole entry, looked up): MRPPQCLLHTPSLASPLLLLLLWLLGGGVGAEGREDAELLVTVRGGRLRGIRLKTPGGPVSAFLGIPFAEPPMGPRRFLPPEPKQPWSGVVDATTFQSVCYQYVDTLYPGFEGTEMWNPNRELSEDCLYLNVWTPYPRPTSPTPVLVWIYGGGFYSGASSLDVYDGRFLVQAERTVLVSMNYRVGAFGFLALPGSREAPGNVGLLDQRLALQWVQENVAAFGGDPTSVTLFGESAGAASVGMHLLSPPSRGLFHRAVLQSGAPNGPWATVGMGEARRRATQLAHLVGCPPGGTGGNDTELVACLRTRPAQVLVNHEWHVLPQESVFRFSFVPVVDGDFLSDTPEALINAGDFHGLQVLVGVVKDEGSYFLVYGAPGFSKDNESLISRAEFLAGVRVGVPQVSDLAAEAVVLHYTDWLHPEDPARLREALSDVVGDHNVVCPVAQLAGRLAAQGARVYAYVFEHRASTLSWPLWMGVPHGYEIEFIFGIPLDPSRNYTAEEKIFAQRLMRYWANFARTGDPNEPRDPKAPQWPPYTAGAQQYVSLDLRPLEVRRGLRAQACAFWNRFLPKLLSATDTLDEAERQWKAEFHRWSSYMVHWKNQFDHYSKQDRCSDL
Summary of the method: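 AChE inhibition read colorimetrically via DTNB–thiocholine in SH-SY5Y cells. Compound 30 min, substrate 90 min, both 37 C.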

[2] = biological target: Acetylcholinesterase (Homo sapiens) (UniProt P22303); experiment: Acetylcholinesterase (AChE) small molecule antagonists: enzyme-based qHTS assay (AID 1347397); settings: Potency: AChE enzyme activity inhibition; outcome: AChE enzyme activity inhibition; note: nearly all actives have a fitted effect of over 55% in size
Summary of the method: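 Recombinant human AChE (50 mU/mL) preincubated with compound 30 min at room temperature; acetylthiocholine plus DTNB then added, and thiocholine formation read colorimetrically after 10 min at room temperature. DMSO served as vehicle control.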

[3] = biological target: Acetylcholinesterase (Homo sapiens) (UniProt P22303); experiment: Acetylcholinesterase (AChE) small molecule antagonists: fluorescence cell-based qHTS assay (AID 1347398); settings: Potency: AChE activity; outcome: AChE activity; note: nearly all actives have a fitted effect of over 50% in size
Summary of the method: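 SH-SY5Y cells (2000/well), attached overnight, incubated with compound 30 min at 37 C. Acetylthiocholine plus Thiolite Green then added for 40 min at room temperature. Thiocholine fluorescence (Ex/Em 490/520 nm) reports cellular AChE activity.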

[4] = biological target: Acetylcholinesterase (Homo sapiens) (UniProt P22303); experiment: Acetylcholinesterase (AChE) small molecule antagonists: enzyme-based qHTS assay with human liver microsomes (AID 1347399); settings: Potency: qHTS inhibition; outcome: qHTS inhibition; note: nearly all actives have a fitted effect of over 60% in size
Summary of the method: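 Recombinant human AChE (50 mU/mL in the enzyme mix) and human liver microsomes (0.25 mg/mL final) were preincubated with compound and NADPH (0.25 mg/mL final) for 30 min at 37 C. Acetylthiocholine/DTNB was then added; thiocholine was read colorimetrically after 10 min at room temperature.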

Row | SMILES | Potency [1] | Potency [2] | Potency [3] | Potency [4]
1 | CC(=O)SCc1ccco1 | inactive | inactive | inactive | inactive
2 | CCCCCCCCCCN | inactive | inactive | inactive | inactive
3 | CCC(CC)Nc1ccc(C)c(C)c1 | inactive | inactive | inactive | inactive
4 | CC(=O)NCCCS(=O)(=O)O | inactive | inactive | inactive | inactive
5 | CCOc1nc2cccc(C(=O)O)c2n1Cc1ccc(-c2ccccc2-c2nn[nH]n2)cc1 | inactive | inactive | inactive | inactive
6 | COS(C)(=O)=O | inactive | inactive | inactive | inactive
7 | CC(=O)O[C@H]1C[C@@H]2CC[C@@]1(C)C2(C)C | inactive | inactive | inactive | inactive
8 | C=CCS(=O)(=O)O | inactive | inactive | inactive | inactive
9 | COc1cc(C(C)(C)C)c(O)c(C(C)(C)C)c1 | inactive | inactive | inactive | inactive
10 | CCCCC/C(C=O)=C\c1ccccc1 | inactive | inactive | inactive | inactive
11 | CC1(C)O[C@@H]2C[C@H]3[C@@H]4CCC5=CC(=O)C=C[C@]5(C)[C@H]4[C@@H](O)C[C@]3(C)[C@]2(C(=O)CO)O1 | inactive | inactive | inactive | inactive
12 | N[C@@H](Cc1cc(I)c(O)c(I)c1)C(=O)O | inactive | inactive | inactive | inactive
13 | COc1ccc2nc(N)sc2c1 | inactive | inactive | inactive | inactive
14 | NNC(=O)c1ccncc1 | inactive | inactive | inactive | inactive
15 | Nc1nnnn1-c1ccccc1 | inactive | inactive | inactive | inactive
16 | CC(O)C#CC(C)O (stereo not given) | inactive | inactive | inactive | inactive
17 | CCOCC(=O)O | 36.4 µM (active) and inactive | inactive | inactive | inactive
18 | O=C(O)CCSSCCC(=O)O | inactive | inactive | inactive | inactive
19 | NC(N)=S | inactive | inactive | inactive | inactive
20 | O=C1c2ccccc2C(=O)N1CO | inactive | inactive | inactive | inactive

Row | SMILES | Potency [1] | Potency [2] | Potency [3] | Potency [4]
21 | CC(C)=CCC/C(C)=C/CC/C(C)=C/C(=O)OCC(=O)[C@@]1(O)CC[C@H]2[C@@H]3CCC4=CC(=O)C=C[C@]4(C)[C@H]3[C@@H](O)C[C@@]21C | inactive | inactive | inactive | inactive
22 | COCCOCCOC | inactive | inactive | inactive | inactive
23 | O=C(O)c1ccccc1C(c1ccc(O)cc1)c1ccc(O)cc1 | inactive | inactive | inactive | inactive
24 | COc1ccc(OC(F)(F)F)cc1CN[C@H]1CCCN[C@H]1c1ccccc1 | inactive | inactive | inactive | inactive
25 | CC1=C(/C=C/C(C)=C/C=C/C(C)=C/C(=O)O)C(C)(C)CCC1 | inactive | inactive | inactive | inactive
26 | CC(=O)OC(C(=O)c1ccccc1)c1ccccc1 (stereo not given) | inactive | inactive | inactive | inactive
27 | Nc1ncnc2c1ncn2[C@@H]1O[C@H](CO)[C@@H](O)[C@H]1O | inactive | inactive | inactive | inactive
28 | CN1C(C(=O)Nc2ccccn2)=C(O)c2ccccc2S1(=O)=O | inactive | inactive | inactive | inactive
29 | CCOCCOCC | inactive | inactive | inactive | inactive
30 | Oc1ccccc1Cc1ccccc1O | inactive | inactive | inactive | inactive
31 | CCCCCCCCCCCC[N+](C)(C)CCCS(=O)(=O)[O-] | inactive | inactive | inactive | inactive
32 | CCCCCCN | inactive | inactive | inactive | inactive
33 | CC(C)CCOC(=O)c1ccccc1 | inactive | inactive | inactive | inactive
34 | C[C@H]1[C@@H](c2ccccc2)NC(=O)N1C | inactive | inactive | inactive | inactive
35 | C=C(C)C(N)=O | inactive | inactive | inactive | inactive
36 | CCOC(=O)C(=O)CCc1ccccc1 | inactive | inactive | inactive | inactive
37 | c1ccc2[nH]cnc2c1 | inactive | inactive | inactive | inactive
38 | Oc1ccc(OCc2ccccc2)cc1 | inactive | inactive | inactive | inactive
39 | C=CC(=O)OCCCCCCOC(=O)C=C | inactive | inactive | inactive | inactive
40 | C[C@H](N)[C@H](O)c1cccc(O)c1 | inactive | inactive | inactive | inactive

Row | SMILES | Potency [1] | Potency [2] | Potency [3] | Potency [4]
41 | O=C(O)Cn1c(=O)n(Cc2ccc(Br)cc2F)c(=O)c2ccc(Cl)cc21 | inactive | inactive | inactive | inactive
42 | CCOC(=O)/C=C/c1ccccc1 | inactive | inactive | inactive | inactive
43 | O=C(c1ccccc1)C1(O)CCCCC1 | inactive | inactive | inactive | inactive
44 | c1cc(N(CC2CO2)CC2CO2)ccc1OCC1CO1 (stereo not given) | inactive | inactive | inactive | inactive
45 | CCCCCCCCCCCCCBr | inactive | inactive | inactive | inactive
46 | C[Si](C)(C)Cl | inactive | inactive | inactive | inactive
47 | O=[N+]([O-])c1ccc(O)c2ncccc12 | inactive | inactive | inactive | inactive
48 | CC1=NN(c2ccc(C(=O)O)cc2)C(=O)C1 | inactive | inactive | inactive | inactive
49 | Cc1cc(C(=C2C=CC(=Nc3ccc(S(=O)(=O)O)cc3S(=O)(=O)O)C=C2)c2ccc(Nc3ccc(S(=O)(=O)O)cc3)cc2)ccc1N | inactive | inactive | inactive | inactive
50 | CCOC(/C=C(\C)CCC=C(C)C)OCC | inactive | inactive | inactive | inactive
51 | CCCCCCCCCCCO | inactive | inactive | inactive | inactive
52 | C=CC(=C)CCC=C(C)C | inactive | inactive | inactive | inactive
53 | CCCCCCCCCCOC(C)=O | inactive | inactive | inactive | inactive
54 | CCC(=O)c1c(O)cc(O)cc1O | inactive | inactive | inactive | inactive
55 | CC(=O)[O][Al][O]C(C)=O | inactive | inactive | inactive | inactive
56 | Cc1cc(CC(=O)O)n(C)c1C(=O)c1ccc(Cl)cc1 | inactive | inactive | inactive | inactive
57 | COC(OC)C(C)c1ccccc1 (stereo not given) | inactive | inactive | inactive | inactive
58 | Cc1cccc(C(=O)O)c1 | inactive | inactive | inactive | inactive
59 | CCc1nc(N)nc(N)c1-c1ccc(Cl)cc1 | inactive | inactive | inactive | inactive
60 | CCC(=O)O[C@]1(C(=O)SCF)[C@H](C)C[C@H]2[C@@H]3C[C@H](F)C4=CC(=O)C=C[C@]4(C)[C@@]3(F)[C@@H](O)C[C@@]21C | inactive | inactive | inactive | inactive
